According to PubChem BioAssay:
Activity calls are given as the source filed them.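 The calls were made as follows: active = compounds killing one labelled cell type while sparing the other, by normalised counts and ratio limits, not self-fluorescent; inactive = the rest.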

Experiment: EMT-state selective cytotoxicity in co-culture – imaging, PC-3E GFP, TEM4-18 mCherry, primary screen (AID 1345086);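 also: cells exposed to compound for 72 h before imaging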;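 as to red/green cell ratio (normalised): normalised mesenchymal count divided by normalised epithelial count so high means epithelial killing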
Conditions: PC-3E GFP / TEM4-18 mCherry co-culture, imaging cell counts, at 1 µM; for red/green cell ratio (normalised): actives lie on both sides, counts scaled to control wells, 1 = unselective
[1] = measured here: epithelial PC-3E GFP cell survival
[2] = measured here: mesenchymal TEM4-18 mCherry cell survival

Row | SMILES | red/green cell ratio (normalised) | normalised cell number [1] | normalised cell number [2]
1 | Cc1ccc(S(=O)(=O)O[C@H]2CCOC2=O)cc1 | 0.92 (inactive) | 1.16 | 1.06
2 | COc1cccc2c1C(=O)OCc1cc(C)cc(O)c1O2 | 0.9 (inactive) | 1.17 | 1.05
3 | C[C@@]1(N)CCCCCN(c2c(F)cc3c(=O)c(C(=O)O)cn(C4CC4)c3c2Cl)C1 | 1.03 (inactive) | 0.97 | 1
4 | CC(=O)O[C@H]1CC[C@]2(C)C3CC[C@@]4(C)C(CC5O[C@@]6(CCC(C)CO6)[C@@H](C)C54)C3CC[C@@H]2C1 (some centres undefined) | 1.09 (inactive) | 0.87 | 0.95
5 | CN(C(=O)c1ccccc1)C1C(O[C@@H]2OC(COS(=O)(=O)O)C(NC(=O)c3ccccc3)[C@H](OS(=O)(=O)O)[C@H]2OS(=O)(=O)O)OC2C[C@@H](NC(=O)c3ccccc3)[C@@H](OC3C(NC(=O)c4ccccc4)C[C@@H](NC(=O)c4ccccc4)[C@H](OS(=O)(=O)O)[C@H]3OS(=O)(=O)O)OC2C1OS(=O)(=O)O (some centres undefined) | 1 (inactive) | 1.06 | 1.06
6 | CCC(=O)O[C@]1(C(=O)SCF)[C@H](C)CC2C3CC(F)C4=CC(=O)C=C[C@]4(C)C3(F)[C@@H](O)C[C@@]21C (some centres undefined) | 1.04 (inactive) | 0.87 | 0.9
7 | CC1(C)S[C@@H]2[C@H](NC(=O)C(NC(=O)N3CCNC3=O)c3ccccc3)C(=O)N2C1C(=O)O (some centres undefined) | 0.99 (inactive) | 1.15 | 1.14
8 | CC/C=C\[C@H](O)[C@H](O)C1=C(C)C(=O)[C@]2(O1)C(=O)N[C@@](OC)(C(=O)c1ccccc1)[C@@H]2O | 1.21 (inactive) | 0.79 | 0.95
9 | C=CC(C)(C)c1[nH]c2ccccc2c1C1=C(OC)C(=O)C(c2c(C(C)(C)C=C)[nH]c3ccccc23)=C(OC)C1=O | 0.88 (inactive) | 1.23 | 1.08
10 | CN(C(=O)OCc1ccccc1)C1C(O[C@@H]2OC(COS(=O)(=O)O)C(NC(=O)OCc3ccccc3)[C@H](OS(=O)(=O)O)[C@H]2OS(=O)(=O)O)OC2C[C@@H](NC(=O)OCc3ccccc3)[C@@H](OC3C(NC(=O)OCc4ccccc4)C[C@@H](NC(=O)OCc4ccccc4)[C@H](OS(=O)(=O)O)[C@H]3OS(=O)(=O)O)OC2C1OS(=O)(=O)O (some centres undefined) | 0.95 (inactive) | 1.05 | 1
11 | COc1ccc2cc(C(C)=O)ccc2c1 | 1.13 (inactive) | 0.99 | 1.12
12 | CC(C)CC1OC23SCC(c4ccccc4)N2C(=O)C1C(C)S3 (centres undefined) | 0.8 (inactive) | 1.19 | 0.96
13 | CC1(C)C2CCC1(C)C(O)C2 (centres undefined) | 1.2 (inactive) | 0.75 | 0.9
14 | Cc1ccc(S[C@H]2OC(COCc3ccccc3)C(OC(=O)CCC(=O)O)[C@@H]3OC(=O)N[C@H]23)cc1 (some centres undefined) | 0.99 (inactive) | 1.11 | 1.1
15 | CC(=C\C(=O)O)/C=C(\C)C[C@H](C)CCCC[C@H]1OC(=O)[C@@H]1CO | 1 (inactive) | 0.95 | 0.95
16 | O=C(O)c1cc(O)c2c(c1)[C@@H]([C@@H]1c3cc(C(=O)O)cc(O)c3C(=O)c3c(O[C@H]4O[C@H](CO)[C@@H](O)[C@H](O)[C@H]4O)cccc31)c1cccc(O[C@H]3O[C@H](CO)[C@@H](O)[C@H](O)[C@H]3O)c1C2=O | 0.83 (inactive) | 1.02 | 0.84
17 | C[C@@H]1[C@H](O)[C@@H](C)/C=C/C=C/C=C/C=C/C=C/C=C/C=C/[C@H](OC2O[C@H](C)[C@@H](O)[C@H](N)[C@@H]2O)C[C@@H]2O[C@](O)(C[C@@H](O)C[C@@H](O)[C@H](O)CC[C@@H](O)C[C@@H](O)CC(=O)O[C@H]1C)C[C@H](O)[C@H]2C(=O)O (some centres undefined) | 0.82 (inactive) | 1.26 | 1.03
18 | CCC[C@@H]1Cc2cc3c(-c4c(O)cc(O)c5c(O)c6c(cc45)C[C@@H](CCC)OC6=O)c(O)cc(O)c3c(O)c2C(=O)O1 | 0.85 (inactive) | 1.2 | 1.02
19 | CC1=CO[C@]2(C1=O)[C@H]1C(=O)O[C@]3(C[C@@H]2C)C(C)=CC(=O)O[C@]13O | 0.85 (inactive) | 1.16 | 0.99
20 | CC(=O)OCC[C@H](C)CCC=C(C)C | 1.13 (inactive) | 1 | 1.13
21 | CC(=O)O[C@H]1CC2CCC3C(CC[C@@]4(C)C3C[C@H]([N+]3(C)CCCCC3)[C@@H]4OC(C)=O)[C@@]2(C)C[C@@H]1N1CCCCC1 (some centres undefined) | 0.86 (inactive) | 1.03 | 0.88
22 | COC(=O)[C@@H]1OC(=O)C2OC23[C@@]1(C)CCC1[C@@]2(C)CCC(=O)C(C)(C)C2C[C@@H](OC(C)=O)[C@]13C (some centres undefined) | 1.04 (inactive) | 1.06 | 1.11
23 | C[C@@H]1C(=O)NC(Cc2ccccc2)C(=O)N2CCCC[C@H]2C(=O)O[C@H]([C@@H](C)CCCC[C@@H](C)O)C[C@H]1O (some centres undefined) | 0.9 (inactive) | 1.03 | 0.93
24 | CC1(C)C[C@@H]2C(=O)CC[C@@H]3O[C@]3(C)CC[C@H]21 | 0.92 (inactive) | 0.93 | 0.85
25 | Nc1ccc(Oc2ccccc2)cc1 | 0.95 (inactive) | 0.99 | 0.94
26 | CC(=O)OCC1=C[C@]2(O)CC3=C(CC24O[C@@H]4C1=O)[C@@]1(C)CCCC(C)(C)[C@@H]1CC3 (some centres undefined) | 1.02 (inactive) | 0.93 | 0.94
27 | C[C@H]1C[C@H]2O[C@@H]2/C=C\C=C\C(=O)Cc2c(Cl)c(O)cc(O)c2C(=O)O1 | 0.97 (inactive) | 0.89 | 0.87
28 | C=C1OC(=O)C23C1OC(CC(O)C2O)C3C (centres undefined) | 0.9 (inactive) | 1.26 | 1.14
